# Experimental data taken from PubChem BioAssay (NCI).
# Several values for one entry are separate records, joined by “and”; a condition that tells them apart may be missing. Equal entries are not always repeated. Compounds without any hit were thinned out: in the full panel of roughly 83,000, 20% have a hit.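 The test compound was applied at a single concentration to cells in 96-well plates for 48 hours, and percent growth was recorded.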 Activity calls are given as the source filed them. Rule for the calls: active = growth percent below 10; inactive = the rest.
# System: MDA-MB-468 breast
# Assay: NCI-60 one-dose screen, 48 h (100 = growth as untreated, 0 = no growth, -100 = all killed)
# Conditions: 10 µM unless noted
row,Structure (SMILES),growth
1,CC(=O)Oc1ccccc1C(=O)/C=C/c1cccc([N+](=O)[O-])c1,61.2% (inactive)
2,Nc1nc2c(nnn2C2CC(O)C(CO)O2)c(=O)[nH]1 (stereo not given),22.8% (inactive)
3,O=C1CCC2=C3C4CCCCC4C(=O)C4CCCC(OC2C1)C34 (stereo not given),33.3% (inactive)
4,Clc1ccc2c(NCCNc3nc(N4CCOCC4)nc4ccccc34)ccnc2c1,25.1% (inactive)
5,Cc1cccc(CO)c1,107% (inactive)
6,COc1ccccc1C1=C(Br)C(=O)c2nc(C)ccc2C1=O,107% (inactive)
7,CCCCC(O)(c1ccc(Cl)cc1)C(CN1CCOCC1)c1ccc(Cl)cc1 (stereo not given),24.7% (inactive)
8,O=C1OC(Oc2ccc(Br)cc2)(c2ccccc2)c2ccccc21 (stereo not given),69.8% (inactive) and 75.1% (inactive)
9,COc1ccc(/C=c2\sc3n(c2=O)C2C(NN=3)N(C)C(=O)N2C)cc1 (stereo not given),-8.89% (active)
10,CCc1cccc(NC(=O)CNc2cc(S(=O)(=O)N(C)C)cc(C)c2C)c1,87.3% (inactive)
11,COc1ccc(C(=O)N/N=C/c2cc(C(F)(F)F)ccc2Cl)cc1,53.2% (inactive)
12,COc1cccc(/C=C\C(=O)c2ccccc2)c1,69.4% (inactive)
13,C=CC(=O)NCc1ccc(Nc2nccc(-c3ccc(N4CCCC4)c(C#N)c3)n2)cc1,15.7% (inactive)
14,O=C(Cn1cncn1)Nc1ccc(-c2nc3ccccc3s2)cc1,-29.7% (active)
15,CC(=O)OC(C)COc1ccc(-c2ccccc2)cc1 (stereo not given),98.4% (inactive)
16,CC(C)N1CC(=O)N2CSCC2C1=O (stereo not given),92.6% (inactive)
17,O=C(NOCCO)c1cc(CN2OCCCC2=O)c(F)c(F)c1Nc1ccc(I)cc1F,114% (inactive)
18,C=C1C(=O)O[C@H]2[C@H]1CC/C(COC(=O)c1ccc(C#N)cc1)=C\CC[C@@]1(C)O[C@@H]21,-17.2% (active)
19,O=c1oc2ccccc2cc1-c1nn(-c2ccccc2)cc1/C=N/Nc1nc(-c2ccccc2)c(N=Nc2ccccc2)s1,48.5% (inactive)
20,Cc1cc(C(=O)Nc2ncc(Cc3cccc(C(F)(F)F)c3)s2)c2ccccc2n1,1.69% (active)

row,Structure (SMILES),growth
1,CCNC(=O)c1[nH]cc(-c2ccc(OC)cc2)c1-c1cc(OC)cc(OC)c1,76.2% (inactive)
2,Cn1cnc([N+](=O)[O-])c1S(=O)(=O)Oc1ccccc1,77.4% (inactive)
3,N#Cc1c(-c2ccccc2)nc(SCC(=O)N2CCN(c3ccccc3)CC2)[nH]c1=O,106% (inactive)
4,O=C(CCn1c[n+](CC(=O)c2ccc(F)cc2)c2ccccc21)Nc1cccc2cccnc12,-15.5% (active)
5,Cc1cn(-c2cc(NC(=O)c3ccc(C)c(Nc4nccc(-c5cnccn5)n4)c3)cc(C(F)(F)F)c2)cn1,103% (inactive)
6,O=C(/C=C/c1cccc([N+](=O)[O-])c1)c1ccc(O)c(CN2CCN(c3cc4c(cc3F)c(=O)c(C(=O)O)cn4C3CC3)CC2)c1,-24.5% (active)
7,C[C@]12CC[C@H]3[C@@H](CC=C4C[C@@H](O)CC[C@@]43C)[C@@H]1CC[C@@H]2[C@](C)(O)CCc1cccnc1,25.3% (inactive)
8,CCc1nn2c(C)cc(C)nc2c1Cc1ccc(/C=C/CN2CCN(CCOCCOCCN3CCN(C/C=C/c4ccc(Cc5c(CC)nn6c(C)cc(C)nc56)cc4)CC3)CC2)cc1,-6.16% (active)
9,CCC(C)CC(CC)NCCN1CCN(C(CC)CC(C)CC)C1=S (stereo not given),-43.6% (active)
10,COc1ccc(/C=C/C(=O)c2cc(OC)c(OC)c(OC)c2)cc1OCc1cn(Cc2ccc(F)cc2)nn1,25.2% (inactive)
11,COc1ccc(C(=O)/C=C/c2cccc(Nc3ccnc4cc(Cl)ccc34)c2)cc1,-2.59% (active)
12,C#Cc1nc(C2=C(C)C(=N\O)/C(=N/O)C2)cs1,82.6% (inactive)
13,Cc1ccc(O)c(C(=O)c2ccccc2Cl)c1,106% (inactive)
14,CCCCCCCC1(C)NC(=O)NC1=O (stereo not given),115% (inactive)
15,CC(C)(C)c1ccc(O)c(Br)c1,70.2% (inactive)
16,CC[C@@H](C(=O)[C@@H](C)[C@@H](O)[C@H](C)[C@@H]1O[C@@H]([C@@H](CC)C(=O)N(CC)CC)CC[C@@H]1C)C1O[C@]2(C=CC(=O)[C@]3(CC[C@@](C)([C@H]4CC[C@](O)(CC)[C@H](C)O4)O3)O2)[C@H](C)C[C@@H]1C (stereo not given in full),-12.9% (active)
17,O=C(O)CCCCNC(=O)c1ccccc1,97.7% (inactive)
18,CN1CCN(Cc2ccc3c(NNC(=O)c4ccccc4)nc4cc(F)ccc4n23)CC1,-12.5% (active)
19,COc1cc2c(cc1-c1c(C)noc1C)ncc1nc(C3CCCCC3)n([C@@H](C)COC(F)F)c12,32.6% (inactive)
20,CC1(C)OC2COC3(C(=O)O)OC(C)(C)OC3C2O1 (stereo not given),93.6% (inactive)
